Values joined by “and” are separate entries in the source; they are usually repeats but may differ in a detail not shown here. Identical values can stand only once. The source holds several records for some structures; these can differ, active in one and inactive in another. Active and inactive are the calls of the source. Unless noted, no stated cut-off is given here; in the data, active means nuclear beta-catenin stimulation mostly above about 4.2% (no sharp cut-off); inactive means mostly below about 10%.
How the values were obtained:
[1] = Wnt pathway potentiators raising nuclear beta-catenin – imaging, WNT3A-conditioned medium, mouse C2C12, NPC library, primary screen (AID 1117326); conditions: stronger effect = higher value; further: reference of the scale not given here
[2] = stimulators of insulin release from INS-1E, primary screen, cell-based, 5 mM glucose, NPC library (AID 1117329;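 active means compound raises insulin release from rat beta cells at 5 mM glucose, no numeric limit stated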; further: reference of the scale not given here); conditions: rat INS-1E insulin secretion, at 10 µM, stronger effect = higher value
[3] = growth inhibition of GSK3B-pretreated HCT116 cells – cell-based, CellTiter-Glo, 0.2 to 20 µM (AID 1117336;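 active means compounds lowering colon cancer cell viability after pretreatment blocking the GSK3B kinase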); conditions: HCT116 viability after GSK3B inhibitor, at 20 µM, stronger effect = higher value
[4] = inhibition of endothelial tube formation, primary screen, imaging, VEGF stimulated, CD31 staining, tube area, NPC library (AID 1117340;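 active means compound that reduces growth-factor-driven endothelial tube area in a mixed cell culture, no cutoff stated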); conditions: VEGF-stimulated ADSC/ECFC co-culture, at 10 µM, stronger effect = higher value
[5] = GLP1 release stimulators, primary, NCI-H716, NPC library (AID 1117341;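 active means compound raises GLP1 secretion from the human gut endocrine cells, with no numeric limit stated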; further: reference of the scale not given here); conditions: NCI-H716 cells, at 10 µM, stronger effect = higher value
[6] = HCT116 colon cancer cell growth inhibition, primary screen, CellTiter-Glo luminescence, NPC library (AID 1117342;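 active means compounds that lower survival of HCT116 colon cancer cells in the luminescence readout, no numeric limit stated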); conditions: at 20 µM (top of the series)
[7] = reduced SW480 viability measured with CellTiter-Glo, NPC library, primary (AID 1117343;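 active means compounds that lower viability of the colon cancer cells in the luminescence readout, with no numeric limit stated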); conditions: CellTiter-Glo luminescence; at 20 µM (top of the series)
[8] = NPC library primary testing for decreased DLD-1 cell viability via CellTiter-Glo (AID 1117346;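 active means compounds that lower survival of DLD-1 colon cancer cells in the luminescence readout, no cutoff given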); conditions: DLD-1 viability, CellTiter-Glo luminescence; at 20 µM (top of the series)

COc1cc2[nH]c(=O)[nH]c(=O)c2cc1OC
inactive: nuclear beta-catenin stimulation ([1]; at 10 µM) 0.1% | insulin secretion stimulation [2] -1.8% | viability decrease [3] 6.35% | tube area decrease [4] -8.3% | GLP1 secretion stimulation [5] 3.1% | inhibition of viability [6] -1.4% | viability decrease (inhibition) [7] 47.6% | viability decrease (inhibition) [8] 0.05%
1.1%: nuclear beta-catenin stimulation ([1]; stimulation, at 2 µM)

CC(C)NCCCC1(C(N)=O)c2ccccc2-c2ccccc21
inactive: nuclear beta-catenin stimulation ([1]; at 10 µM) 3.9% | insulin secretion stimulation [2] 0.2% | viability decrease [3] -48.2% | tube area decrease [4] 24.7% | GLP1 secretion stimulation [5] -2.8% | inhibition of viability [6] -11.9% | viability decrease (inhibition) [7] 1.7% | viability decrease (inhibition) [8] -17%
0.2%: nuclear beta-catenin stimulation ([1]; stimulation, at 2 µM)

CCOCCOC(=O)/C=C/c1ccc(OC)cc1
inactive: nuclear beta-catenin stimulation ([1]; at 10 µM) 1.4% | insulin secretion stimulation [2] -1.7% | viability decrease [3] -11.8% | tube area decrease [4] 18.9% | GLP1 secretion stimulation [5] -4% | inhibition of viability [6] -4.53% | viability decrease (inhibition) [7] 17.1% | viability decrease (inhibition) [8] 9.7%
1%: nuclear beta-catenin stimulation ([1]; stimulation, at 2 µM)

Cc1ccc(CCn2c3c(c4cc(Cl)ccc42)CN(C)CC3)cn1
inactive: nuclear beta-catenin stimulation ([1]; at 10 µM) 0.2% | viability decrease [3] 40.3% | tube area decrease [4] 3.4% | GLP1 secretion stimulation [5] 1.7% | viability decrease (inhibition) [8] 11.5%
active: insulin secretion stimulation [2] 42% | inhibition of viability [6] 62.1% | viability decrease (inhibition) [7] 81.6%
0.7%: nuclear beta-catenin stimulation ([1]; stimulation, at 2 µM)

CCCN(CCC)C(=O)C(CCC(=O)OCCCN1CCN(CCOC(=O)Cc2c(C)n(C(=O)c3ccc(Cl)cc3)c3ccc(OC)cc23)CC1)NC(=O)c1ccccc1 (stereo unspecified)
active: nuclear beta-catenin stimulation ([1]; at 10 µM) 51% | viability decrease [3] 113% | inhibition of viability [6] 113% | viability decrease (inhibition) [7] 120% | viability decrease (inhibition) [8] 93.3%
-0.4%: nuclear beta-catenin stimulation ([1]; stimulation, at 2 µM)
inactive: insulin secretion stimulation [2] 0.4% | tube area decrease [4] 25.9% | GLP1 secretion stimulation [5] 3.5%

O=C1NC2CCCCN2C12CCN(CCCN1c3ccccc3CCc3ccc(Cl)cc31)CC2 (stereo unspecified)
active: viability decrease [3] 108% | tube area decrease [4] 89.4% | inhibition of viability [6] 112% | viability decrease (inhibition) [7] 128% | viability decrease (inhibition) [8] 101%
0.1%: nuclear beta-catenin stimulation ([1]; stimulation, at 2 µM)
inactive: nuclear beta-catenin stimulation ([1]; at 10 µM) 13.1% | insulin secretion stimulation [2] 3.85% | GLP1 secretion stimulation [5] 13.3%

Nc1ccc(S(=O)(=O)NCc2ccccc2)cc1
1.8%: nuclear beta-catenin stimulation ([1]; stimulation, at 2 µM)
inactive: nuclear beta-catenin stimulation ([1]; at 10 µM) 0.8% | insulin secretion stimulation [2] -2.5% | viability decrease [3] -8.1% | tube area decrease [4] -5.2% | GLP1 secretion stimulation [5] 0.6% | inhibition of viability [6] -18.3% | viability decrease (inhibition) [7] 37.6% | viability decrease (inhibition) [8] 10.1%

CCOC(=O)C1=C(O)c2ccccc2S(=O)(=O)N1C
inactive: nuclear beta-catenin stimulation ([1]; at 10 µM) -1.5% | insulin secretion stimulation [2] 0.9% | viability decrease [3] -6% | tube area decrease [4] -19.5% | GLP1 secretion stimulation [5] -4% | inhibition of viability [6] 10.3% | viability decrease (inhibition) [7] 12% | viability decrease (inhibition) [8] 4.2%
-0.7%: nuclear beta-catenin stimulation ([1]; stimulation, at 2 µM)

O=C(O)[C@@H]1CCCN1
1.2%: nuclear beta-catenin stimulation ([1]; stimulation, at 2 µM)
active: viability decrease (inhibition) [8] 57.9%
inactive: nuclear beta-catenin stimulation ([1]; at 10 µM) 0.9% | insulin secretion stimulation [2] 1.6% | viability decrease [3] 2.9% | tube area decrease [4] -4% | GLP1 secretion stimulation [5] -1.7% | inhibition of viability [6] 36.6% | viability decrease (inhibition) [7] 42.8%

CCN[C@@H]1C[C@H](N)[C@@H](OC2OC(CN)=CCC2N)[C@H](O)[C@H]1O[C@H]1OC[C@](C)(O)[C@H](NC)[C@H]1O (stereo partly specified)
inactive: nuclear beta-catenin stimulation ([1]; at 10 µM) 1.3% | insulin secretion stimulation [2] 0.5% | viability decrease [3] -7.4% | tube area decrease [4] 0.9% | GLP1 secretion stimulation [5] -0.5% | inhibition of viability [6] -2.2% | viability decrease (inhibition) [7] -1.7% | viability decrease (inhibition) [8] 3.7%
0%: nuclear beta-catenin stimulation ([1]; stimulation, at 2 µM)

CCN(CC)CCOC(=O)C1(c2ccccc2)CCCC1
inactive: nuclear beta-catenin stimulation ([1]; at 10 µM) -1.2% | insulin secretion stimulation [2] 9.3% | viability decrease [3] -14.1% | tube area decrease [4] 22.6% | GLP1 secretion stimulation [5] -2.7% | inhibition of viability [6] 4% | viability decrease (inhibition) [7] -1.9% | viability decrease (inhibition) [8] -2.6%
-0.5%: nuclear beta-catenin stimulation ([1]; stimulation, at 2 µM)

CCOC(=O)Oc1ccc(CCNC(=O)[C@H](CCSC)NC(C)=O)cc1OC(=O)OCC
1.3%: nuclear beta-catenin stimulation ([1]; stimulation, at 2 µM)
inactive: nuclear beta-catenin stimulation ([1]; at 10 µM) -0.7% | insulin secretion stimulation [2] -1.6% | viability decrease [3] 41% | tube area decrease [4] 1.3% | GLP1 secretion stimulation [5] -1.1% | inhibition of viability [6] 2.33% | viability decrease (inhibition) [7] 14.7% | viability decrease (inhibition) [8] 18.4%

O=C(CCC1CCN(Cc2ccccc2)CC1)c1ccc2c(c1)NCCCC2
inactive: nuclear beta-catenin stimulation ([1]; at 10 µM) 3.2% | insulin secretion stimulation [2] 4.2% | tube area decrease [4] 12.9% | GLP1 secretion stimulation [5] 4.3%
3.5%: nuclear beta-catenin stimulation ([1]; stimulation, at 2 µM)
active: viability decrease [3] 53.5% | inhibition of viability [6] 81.9% | viability decrease (inhibition) [7] 93.9% | viability decrease (inhibition) [8] 62.1%

Cc1cc(O)c2ccccc2c1O
74.4% (active) and 26.8% (inactive): tube area decrease [4]
active: viability decrease [3] 101% and 99.2% | inhibition of viability [6] 102% and 99.5% | viability decrease (inhibition) [7] 142% and 102% | viability decrease (inhibition) [8] 104% and 101%
53.2% (active) and 30.1% (inactive): nuclear beta-catenin stimulation ([1]; at 10 µM)
1.1% and -0.7%: nuclear beta-catenin stimulation ([1]; stimulation, at 2 µM)
inactive: insulin secretion stimulation [2] 5% and 0.4% | GLP1 secretion stimulation [5] -6.3% and -0.9%

— PubChem BioAssay
